Experimental data: the supplement of paper PMC3334620
Over roughly 33,000 sequences, “E-score (-0.5 to 0.5)” has its median near -0.016; the highest 2% begin near 0.32. What follows is part of a selection rich in the highest values, with near analogues and random picks from the rest.

What follows are sequences tested against T1, Stp1 (UniProt B3LFK1) (assay: PBM E-score (8-mer binding enrichment) (E-score (-0.5 to 0.5)); higher = stronger / more preferred TF binding). Conditions: protein concentration: 200 nM; construct: GST-full length.
T1 sequence: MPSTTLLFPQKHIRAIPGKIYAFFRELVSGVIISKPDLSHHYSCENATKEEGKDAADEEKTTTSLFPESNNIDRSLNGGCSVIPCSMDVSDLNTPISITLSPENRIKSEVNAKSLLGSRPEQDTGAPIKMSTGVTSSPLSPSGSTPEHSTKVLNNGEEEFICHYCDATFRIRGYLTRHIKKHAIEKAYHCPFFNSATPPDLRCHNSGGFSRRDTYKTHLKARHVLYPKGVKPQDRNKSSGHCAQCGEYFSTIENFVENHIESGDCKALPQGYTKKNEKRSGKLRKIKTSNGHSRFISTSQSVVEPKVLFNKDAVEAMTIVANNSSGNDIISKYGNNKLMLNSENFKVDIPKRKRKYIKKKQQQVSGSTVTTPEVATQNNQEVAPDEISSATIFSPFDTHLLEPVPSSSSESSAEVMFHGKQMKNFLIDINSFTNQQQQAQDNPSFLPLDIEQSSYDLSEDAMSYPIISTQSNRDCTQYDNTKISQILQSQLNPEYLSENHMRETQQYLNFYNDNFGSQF
In short: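 Detection of bound protein used fluorescent anti-GST, with scans normalised by masliner. The proteins were GST-tagged yeast transcription factors applied at about 100-200 nM to universal all-10-mer Agilent arrays made double-stranded by primer extension. Each ungapped eight-base word, pooled with its reverse complement, was scored with an E-score from the Universal PBM Analysis Suite.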

Sequence	PBM E-score
CTTGCCTC	0.0687
AGCGGCTC	0.388
CGGGCGCC	0.269
AGGCTCTA	0.15
AGGCACCT	0.135
ATTCCTCA	0.0196
AACGCCGT	0.482
CAGAGCTA	-0.171
AGTCTTCC	-0.0735
ACATAAAC	0.129
CCTAACAC	0.067
AGCCATCC	0.0193
AGCCGTGG	0.334
ACGCCGGA	0.00769
AGATCCAA	0.0566
ACGGTGCA	-0.00717
AGGTAAGC	-0.118
GCCGCCGA	0.316
AAGAGCGA	-0.231
TTGAACAA	0.0506
CATGCCGG	0.186
AGCGCGGG	0.098
CCGGCGAA	0.088
CCACGGAA	0.198
CAGCCGCC	0.0812

Sequence	PBM E-score
CCCCCGTA	-0.238
GGCAAGAA	0.22
CAGCCAGC	-0.244
GAGACGAC	-0.104
CCCGGCGA	-0.0779
CATTGCGC	0.0607
ACGGTGCG	0.173
AAGGGCGG	-0.0196
AGCACGAA	0.0412
CCGAACGC	0.226
CAGCTAAG	-0.153
TACTCTAA	0.034
AGCGGCGC	0.452
CCGCGCGC	0.381
CGGCGACA	0.369
CCCGTCCC	-0.249
CCCTTTCC	-0.11
CTTCAGAC	-0.00198
GAAATGCA	-0.0558
CCTGCGGC	0.331
AACTGAGC	-0.0352
CTGTGATC	-0.0819
ATGGGAAC	-0.132
GCGCGGCC	0.4
CAAACTAG	-0.107

Sequence	PBM E-score
TGGCGAAA	0.088
CACGGCTG	0.363
ACCGCAAC	-0.0924
AAGTCTGT	-0.193
CGGCAGAA	0.328
AACTCTAA	-0.00844
CAAGGTTC	-0.124
CCACGGCA	0.46
TAGGTGGA	-0.21
ATTGCGCC	0.308
ACCTGATG	-0.102
ATGGCACG	0.354
CGATCAAG	-0.0842
CCCGGCTC	-0.238
CGGCCGTC	0.16
CGGCGCAA	0.422
ACTGGCAT	-0.0932
CGGCAAAA	0.357
ATCTGCAA	-0.145
ATACAGCC	-0.0239
ATACCTGG	-0.284
AGGGCTAT	-0.325
GCAATGGC	-0.116
AGAACGGC	0.387
AGCGAACT	0.00922

Sequence	PBM E-score
CTGCCTCA	-0.0442
GCAGCGGC	0.32
GCACGGAC	0.28
AAGCGCTG	-0.0462
AATAGACC	-0.159
GCTCAGCC	-0.123
AAGGGCGT	0.0591
AACGCGGG	0.184
GAAGTATA	0.169
GGACGGCA	0.441
AAGGCTCT	0.21
AGCCGCGA	0.159
AAGCCTCA	-0.0215
AACGAGAC	-0.0773
CAAGCCCA	-0.0787
CATGGTTA	0.105
GAGGCGCA	0.338
CACCGCGA	-0.0402
CGCGCAGA	0.22
AGGCACGA	0.267
AGGGCGCC	0.343
TAGCTGAA	-0.0818
GGGCGATA	-0.147
CCGGCGCC	0.367
TGGTGAAA	0.0915

Sequence	PBM E-score
AATCGATG	0.174
GGCACGAA	0.389
ATAGTTTG	0.121
ACGCACCG	0.0649
CGCCATGC	0.226
GTCACCTA	-0.204
CGCGCCGA	0.362
ACACCGAA	0.0644
ACCGTGGA	0.0243
TCTCGGCA	0.045
AGGCGACT	0.0881
GGGGCAAC	-0.107
GGAGATAC	-0.0561
GCCGTGAC	0.294
ACCTCACC	-0.128
AATCCTGT	-0.037
GATCGCAA	0.0331
CAACGGCA	0.402
ACGGCCGT	0.401
CTAAGAGC	-0.0921
AGGTGCGG	0.189
GGGAGACC	-0.355
TCTCCGCA	-0.0488
ACAAGGGA	-0.144
ACGACGCA	0.0151

Sequence	PBM E-score
AGTGCCAC	0.242
CTGCACTC	0.109
CGCCTCGA	0.205
CAAGACCC	-0.272
GGCATTAA	0.319
TCACGGAA	0.173
TGGCAAAA	0.292
CCGCCGCG	0.437
ACCATGCC	0.199
GTGCCGGA	0.175
ATGCCACG	0.275
AGTGCCGA	0.322
CGCCTTAC	0.405
ACCGCGGG	0.0822
ACGTTAAT	0.112
ACGCGGCA	0.479
ACCGGCTA	-0.0689
ATGTGGCC	0.0349
ACTGCGCT	-0.19
TCGCGGAA	-0.0668
AACGCACA	-0.0113
CGAGGCGC	0.456
ACAGCAGT	-0.0354
AGTATAAA	0.297
ATTTCGCC	0.336

Sequence	PBM E-score
CATATATA	0.256
ACGCCGAA	0.21
GCGCGGAC	0.256
AGAACATA	0.00125
AATCCTTC	-0.128
CCTTACAG	0.0881
AGGCGCTG	0.311
AAAGGCAA	0.263
CTCTGGCA	-0.203
AAGCGAGC	0.0162
AAGGCGAG	-0.158
TGACCGCA	0.025
ACGCCACA	0.295
ATACTCAG	0.06
GATGTGCC	0.185
GTACGGTA	0.147
AGATCAGG	-0.173
AAATGTCC	-0.229
AAGCGCCT	0.272
AAGGCCGG	0.128
ATGCGGCG	0.485
TAACCCCA	-0.336
